Data published in PubChem BioAssay (NCATS).
Records with an inconclusive call do not appear. A call without a number means that no potency is given here. A number with no mark means an inactive call. Active and inactive are the calls of the source. The call rests on the fitted dose curve; in most records, active means well fitted curve in the direction sought with a large enough effect; inconclusive means small, poorly fitted or top-dose-only effect, or another doubt; inactive means no such curve, though single readings can be large; an effect the other way counts as inactive or inconclusive. Numbered stars: 1 amine (or outer) side, 2 acyl side, 3 side chain; on linkers, the order of the positions; unused ones are H or OH. Square brackets hold non-standard residues; d marks the D form. Peptide text beside a SMILES is read from it. X2 = CC(C)=CCc1cc(C(O)C(N[*:1])C(=O)[*:2])ccc1O; dPhe(4-Cl) = N[C@H](Cc1ccc(Cl)cc1)C(=O)O; d2Nal = N[C@H](Cc1ccc2ccccc2c1)C(=O)O; dCit = NC(=O)NCCC[C@@H](N)C(=O)O; d3Pal = N[C@H](Cc1cccnc1)C(=O)O

The molecules below were run against Aldehyde dehydrogenase, mitochondrial (Homo sapiens) (UniProt P05091) (assay: qHTS for Inhibitors of the Aldehyde Dehydrogenase Family (ALDH2) Primary screen (AID 2061308; further: nearly all actives have a fitted effect of over 55% in size)). Details: ALDH2 enzyme inhibition qHTS, 1536-well; series mostly up to 56 µM.

| SMILES | Potency |
| --- | --- |
| CC1CCC2C(C)(C)C(O)CCC2(C)C12Cc1c(O)cc3c(c1O2)CN(C(CCC(N)=O)C(=O)O)C3=O (centres undefined) | inactive |
| C/C=C(/COC(=O)/C(C)=C/C)C(=O)OC(CC)c1ccc(OC)c(OC)c1 (centres undefined) | inactive |
| CC12CCC3C(C)(C)C(O)CCC3(C)C1Cc1c(oc(C(=O)O)cc1=O)O2 (centres undefined) | inactive |
| Cc1ccc(-c2ncccn2)c(C(=O)N2C[C@H](COc3ccc(F)cn3)CC[C@H]2C)c1 | inactive |

Each molecule was assayed against Retinaldehyde dehydrogenase 3 (Homo sapiens) (UniProt P47895) (assay: qHTS for Inhibitors of the Aldehyde Dehydrogenase Family (ALDH1A3) Primary screen (AID 2061315)). Details: ALDH inhibition qHTS; series mostly up to 56 µM.

| SMILES | Potency | activity change, negative = inhibition |
| --- | --- | --- |
| CC(C)=CCc1cc(C(O)C2NC(=O)CNC(=O)C(Cc3c[nH]c4ccccc34)NC(=O)C3CCCN3C(=O)CNC(=O)C(C(C)C)NC(=O)CNC2=O)ccc1O (centres undefined) (cyclo(G[X2]GVGPW); configuration not given here) | inactive | – |
| NC(=O)c1csc(C2OC(CO)C(O)C2O)n1 (centres undefined) | inactive | – |
| CC(C)c1c(O)ccc2c1CC[C@H]1C(C)(C)CCC[C@]21C | inactive | – |
| O=C(O)/C=C/c1ccc(O)c(O[C@@H]2O[C@H](CO)[C@@H](O)[C@H](O)[C@H]2O)c1 | inactive | – |
| CC(=O)OC1C(OC(=O)c2ccccc2)C2C(C)(C)CCC(OC(C)=O)C2(C)C23CCC(C)(C2)C(=O)CC13 (centres undefined) | inactive | – |
| C=CC1(C)C=C2CC[C@H]3[C@@](C)(C(=O)O)CCC[C@]3(C)C2CC1 (some centres undefined) | inactive | – |
| CNC(=O)[C@H]1O[C@@H](n2cnc3c(NCc4ccc(N)c(I)c4)ncnc32)[C@H](O)[C@@H]1O | – | 4.83% [at 11.2 µM] |
| CC1CC(O)C2(OC1=O)OC1C(O)C3C4CCC5CC(OC6OC(CO)C(O)C(O)C6OC6OC(C)C(O)C(O)C6O)CCC5(C)C4CCC3(C)C1C2C (centres undefined) | inactive | – |
| OC[C@H]1O[C@@H](O[C@H]2[C@H](OCc3ccccc3)O[C@H](CO[C@@H]3OC[C@@H](O)[C@H](O)[C@H]3O)[C@@H](O)[C@@H]2O)[C@H](O)[C@@H](O)[C@@H]1O | inactive | – |
| CN=C(N)NCCCCC/C=C(/C)CC(C)C1OC(=O)C(C)C(O)/C=C/C(C)C(O)CC(O)C(C)C(O)CCC(C)C(O)CC2(O)OC(CC(OC(=O)CC(=O)O)CC(O)CC(O)C(C)C(O)/C(C)=C/CCC1C)CC(O)C2O (centres undefined) | inactive | – |
| O=c1[nH]c2ccc(C#CCN3CCC(Cc4ccccc4)CC3)cc2[nH]1 | inactive | – |
| O=C(O)[C@H]1Cc2ccccc2CN1 | – | -14.2% [at 5.59 µM] |
| COc1cc(-c2ccc(O)cc2)c(OC)c(O)c1C1=CC(=O)OC1CC(=O)O (centres undefined) | inactive | – |
| COc1ncc2cc(C(=O)Nc3cc(C(=O)NCc4cccc(Cl)c4)ccc3Cl)c(=O)[nH]c2n1 | inactive | – |
| CC1(C)CC[C@]2(C(=O)O[C@@H]3O[C@H](CO)[C@@H](O)[C@H](O)[C@H]3O)CC[C@]3(C)C(=CCC4[C@@]5(C)C[C@@H](O)[C@H](O)C(CO)(CO)C5CC[C@]43C)C2[C@@H]1O (some centres undefined) | inactive | – |
| C=C(C)[C@H]1CC[C@]2(C(=O)O)CC[C@]3(C)C(CCC4[C@@]5(C)CCC(=O)C(C)(C)C5CC[C@]43C)C12 (some centres undefined) | inactive | – |
| O=C(CC1C(=O)Nc2ccccc21)OC[C@H]1O[C@@H](OCCc2ccc(O)cc2)[C@H](O)[C@@H](O)[C@@H]1O (some centres undefined) | inactive | – |
| C=C1CCC2[C@@](C)(C=O)CCC[C@]2(C)[C@H]1CC/C(C)=C/CO (some centres undefined) | inactive | – |
| CC1(C(=O)O)CCCC2(C)C3=CCC4CC3(CCC12)CC4CO (centres undefined) | inactive | – |
| N#Cc1cccc(-c2nc(-c3cccnc3)no2)c1 | inactive | – |
| CC(C)=CCC/C(C)=C/CO[C@@H]1O[C@H](CO)[C@@H](OC(=O)/C=C/c2ccc(O)cc2)[C@H](O[C@@H]2O[C@@H](C)[C@H](O)[C@@H](O)[C@H]2O)[C@H]1O | inactive | – |
| CC(C)C1NC(=O)C2CCCN2C1=O (centres undefined) | inactive | – |
| CC(=O)N[C@H](Cc1ccc2ccccc2c1)C(=O)N[C@H](Cc1ccc(Cl)cc1)C(=O)N[C@H](Cc1cccnc1)C(=O)N[C@@H](CO)C(=O)N[C@@H](Cc1ccc(O)cc1)C(=O)N[C@H](CCCNC(N)=O)C(=O)N[C@@H](CC(C)C)C(=O)N[C@@H](CCCN=C(N)N)C(=O)N1CCC[C@H]1C(=O)N[C@H](C)C(N)=O (Ac-[d2Nal][dPhe(4-Cl)][d3Pal]SY[dCit]LRP[dA]-NH2) | inactive | – |
| C[C@]1(OC(=O)/C=C\c2ccc(O)cc2)C[C@@H](O)[C@]2(O)C=CO[C@@H](O[C@@H]3O[C@H](CO)[C@@H](O)[C@H](O)[C@H]3O)C12 (some centres undefined) | inactive | – |
| C[C@]1(CO)CN(c2cc(C(=O)Nc3ccc4c(c3)-c3c(c(C(N)=O)nn3-c3ccc(F)cc3)CC4)c(Cl)cn2)C[C@@]1(C)CO | inactive | – |
